Sm TGR block – qHTS Assay for the Inhibitors of Schistosoma Mansoni Peroxiredoxins. purified TGR, DTNB reduction, TNB absorbance 405 nm. Potency, µM (top dose mostly 114 µM), hits mostly inhibitors. actives 3% (n = 360,000); further: nearly all actives have a fitted effect of over 60% in size
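Kinetic colorimetric format: TGR-catalysed, NADPH-driven DTNB reduction monitored via TNB absorbance. Enzyme dispensed at 20 nM; compound exposure 15 min at room temperature before reaction start.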
Pf growth 96h – Primary qHTS for delayed death inhibitors of the malarial parasite plastid, 96 hour incubation | P. falciparum luciferase reporter growth, 96 h | Potency, µM (series often up to 28.7 µM), usual class: inhibitors | actives 6.9% (n = 320,000) | AID 504834, 2011
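Erythrocytes infected with luciferase-expressing P. falciparum were dispensed at 2% hematocrit and 0.05% parasitemia (final), then incubated with compounds 96 hours at 37 C in 5% CO2. Luminescence after detection reagent addition reported growth.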
SARS PLP yeast – qHTS of Yeast-based Assay for SARS-CoV PLP | actives 0.19% (n = 330,000) | S. cerevisiae expressing SARS-CoV PLpro, growth rescue | Potency, µM (doses to about 32.9 µM), hits mostly activators | AID 485353, 2010; calls by dose curve; further: nearly all actives have a fitted effect of over 55% in size
AmpC inh no detg – qHTS Inhibitors of AmpC Beta-Lactamase (assay without detergent); P00811; AmpC nitrocefin hydrolysis, absorbance 480 nm, 0.0001% Triton; Potency, µM (top dose mostly 57.1 µM), actives largely listed as inhibitors; actives 0.52% (n = 330,000); AID 485341, 2010; further: nearly all actives have a fitted effect of over 20% in size
Target sequence (P00811 whole entry, looked up): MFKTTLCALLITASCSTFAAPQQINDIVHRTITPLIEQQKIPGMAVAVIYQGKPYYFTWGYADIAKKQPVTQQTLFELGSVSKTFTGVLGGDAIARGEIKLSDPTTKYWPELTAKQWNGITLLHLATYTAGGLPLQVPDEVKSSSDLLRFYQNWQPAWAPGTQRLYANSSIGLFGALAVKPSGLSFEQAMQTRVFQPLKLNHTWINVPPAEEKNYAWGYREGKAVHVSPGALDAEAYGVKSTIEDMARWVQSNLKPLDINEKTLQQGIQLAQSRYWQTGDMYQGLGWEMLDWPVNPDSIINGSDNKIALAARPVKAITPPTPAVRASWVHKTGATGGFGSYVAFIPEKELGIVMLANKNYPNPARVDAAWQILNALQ
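20 mM phosphate pH 7.0 + 0.01% (detergent screen) or 0.0001% Triton X-100; 5.3 nM AmpC reagent; cpd preinc 15 min RT; nitrocefin (800 uM stock) to start; A480 q20 s × 4 min; Activity was normalised to no-enzyme and no-compound control wells.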
AmpC detergent – qHTS Inhibitors of AmpC Beta-Lactamase (assay with detergent). Potency, µM (top dose mostly 114 µM), hits mostly inhibitors. AID 485294, 2010. P00811. AmpC hydrolysis of nitrocefin, absorbance 480 nm, 0.01% Triton. actives 0.041% (n = 370,000); further: nearly all actives have a fitted effect of over 25% in size
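AmpC (5.3 nM in the dispensed reagent) in 20 mM phosphate pH 7.0 with 0.01% (detergent screen) or 0.0001% Triton X-100 was preincubated with compounds for 15 min at room temperature. Nitrocefin was then added from an 800 uM solution, and hydrolysis was followed at 480 nm.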
Pf growth 48h – Primary qHTS for delayed death inhibitors of the malarial parasite plastid, 48 hour incubation. P. falciparum luciferase growth in erythrocytes, 48 h. Potency, µM (highest dose often 28.7 µM), hits mostly inhibitors. actives 5.9% (n = 310,000)
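Luminescence readout; reporter = integrated firefly luciferase in P. falciparum. RBC culture at 2% hematocrit, 0.1% parasitemia final, 37 C/5% CO2; decreased signal taken as growth inhibition.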
Each line names hits and unclear results; the compound was inactive in the other large screens. An excerpt weighted towards active compounds, which were near 12% of everything screened. Unless noted, the call rests on the fitted dose curve; in most records, active means well fitted curve in the direction sought with a large enough effect; inconclusive means small, poorly fitted or top-dose-only effect, or another doubt; inactive means no such curve, though single readings can be large; an effect the other way counts as inactive or inconclusive.

O=c1ccc2c(-c3ccccc3)c3ccc(O)cc3oc-2c1	Sm TGR block 8.9µM (no result: Pf growth 48h)
O=C(O)c1ccc(NCc2cccs2)cc1	none
CCCCC(CC)CNC(=O)c1ccc(Cn2c(=O)[nH]c3cc(OC)c(OC)cc3c2=O)cc1 (configuration not stated)	none (no result: Pf growth 96h, SARS PLP yeast, AmpC inh no detg, Pf growth 48h)
Cc1noc(C)c1CSCC(=O)Nc1ccc(OC(F)F)c(Cl)c1	none
O=C(O)CC12CC3CC(C1)CC(n1ncc(NCc4ccc5c(c4)OCO5)c(Cl)c1=O)(C3)C2	Sm TGR block inconclusive, AmpC detergent inconclusive
COc1ccc(C(C(=O)Nc2ccc(F)cc2)N(C(=O)Cn2nnc3ccccc32)C2CC2)cc1 (configuration not stated)	Pf growth 96h inconclusive, Pf growth 48h 5.9µM
CCOc1ccc(Nc2cc(C)c3ccccc3n2)cc1	Pf growth 96h inconclusive, AmpC inh no detg inconclusive
CN(C)CCN1C(=O)c2oc3ccccc3c(=O)c2C1c1ccc(F)cc1 (configuration not stated)	Pf growth 96h inconclusive, Pf growth 48h inconclusive
Cc1noc(C)c1S(=O)(=O)N(CC(=O)O)c1ccc2c(c1)OCO2	Pf growth 96h 5.86µM
Cc1cc(C)cc(NC(=O)N2CCN(C(=O)c3nsc4ccccc34)CC2)c1	none (no result: Pf growth 96h, SARS PLP yeast, AmpC inh no detg, Pf growth 48h)
COc1ccc(C(CNC(=O)c2ccc(NS(=O)(=O)c3ccc(F)cc3)cc2)N2CCOCC2)cc1 (configuration not stated)	Pf growth 96h inconclusive, Pf growth 48h inconclusive
COc1cccc(-c2nc(SCc3cc(=O)c4cc(Cl)ccc4[nH]3)n[nH]2)c1	none (no result: Pf growth 96h, SARS PLP yeast, AmpC inh no detg, Pf growth 48h)
CC(C)c1ccc(/C=C2\SC(N3CCCC3)=NC2=O)cc1	Pf growth 96h 3.7µM, AmpC detergent inconclusive, Pf growth 48h inconclusive
COc1ccc(-c2nc(S(=O)(=O)c3ccc(C)cc3)c(N3CCCC3)o2)cc1	Sm TGR block 2µM, Pf growth 96h inconclusive, AmpC detergent inconclusive
COc1ccccc1Nc1nnc(SCC(=O)NC2CCCC2)s1	Pf growth 96h 9.28µM, Pf growth 48h 11.7µM
Cc1ccc(N(CC(=O)NCCSCc2ccco2)S(=O)(=O)c2ccc(C)cc2)cc1	Pf growth 96h 6.6µM, Pf growth 48h inconclusive
COc1ccc(OC)c(C(C(=O)NCc2ccco2)N(C(=O)Cn2nnc3ccccc32)C2CC2)c1 (configuration not stated)	Pf growth 96h inconclusive, Pf growth 48h inconclusive
O=C(COC(=O)CCNS(=O)(=O)c1ccc(Cl)cc1)NCc1ccco1	Sm TGR block inconclusive, Pf growth 96h 2.1µM
CCOCCCNC(=O)Cn1ncc2c([nH]c3ccc(C)cc32)c1=O	none (no result: Pf growth 96h, SARS PLP yeast, AmpC inh no detg, Pf growth 48h)
Cc1ccc(C)c(NC(=O)COc2cccc3c2CCN(Cc2ccccc2C)C3=O)c1	Pf growth 96h 10µM, Pf growth 48h inconclusive
CCOC(=O)c1c(C)oc2nc(C)nc(Nc3cc(C)cc(C)c3)c12	none (no result: Pf growth 96h, SARS PLP yeast, AmpC inh no detg, Pf growth 48h)
Cn1c(=O)c2c(nc(CN3CCN(C(=O)c4ccco4)CC3)n2Cc2ccccc2)n(C)c1=O	Pf growth 96h inconclusive, SARS PLP yeast inconclusive, AmpC inh no detg inconclusive, Pf growth 48h 10µM
O=C(O)/C=C/C(=O)c1ccc2c(c1)CCc1ccccc1-2	Sm TGR block 0.562µM
CC(=O)N1CCN(C(=O)c2ccccc2NS(=O)(=O)c2ccc(F)cc2)CC1	none
CCN1CCCC1CNC(=O)C(=O)NC(C)c1ccccc1 (configuration not stated)	Pf growth 96h 12µM
C[C@@H](C(=O)NCc1ccccc1)[C@H]1C[C@]1(C)[C@H](NC(=O)OCc1ccccc1)c1ccccc1	Pf growth 96h inconclusive
CCOC(=O)c1ccc(N2C(=O)CC(N3CCC(C(N)=O)(N4CCCCC4)CC3)C2=O)cc1 (configuration not stated)	Sm TGR block 28.2µM, Pf growth 96h inconclusive

Screening data from PubChem.
